Source: PubChem BioAssay (National Center for Advancing Translational Sciences (NCATS))
A selection: hits, their analogues and other compounds. The true share with any hit is near 3.8%.
ATXN2 expr inh – Primary qHTS for Inhibitors of ATXN expression | HEK-293 ATXN2-luciferase reporter, luminescence, 24 h | Potency, µM (titrated, usually from 57 µM), inactives show at the top dose activity change, negative = inhibition, actives largely listed as inhibitors | 0.72% of 360,000 active | AID 1745845, 2022; note: % is set by controls: 0 for no effect and ±100 for the full control effect; nearly all actives have a fitted effect of over 55% in size
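ATXN2-luciferase reporter cells (luciferase flanked by upstream and downstream ATXN2 gene portions) were treated 24 h at 37 °C with compounds at up to 57 uM. SteadyGlo luminescence gave expression; GF-AFC fluorescence gave viability.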
HT1080 IDH1KD tx – qHTS for induction of synthetic lethality in tumor cells producing 2HG: qHTS for the HT-1080-IDH1KD cell line; HT-1080 IDH1 knockdown viability, ATP luminescence, 48 h; 2% of 360,000 active; Potency, µM (top dose mostly 46.1 µM), inactives show top-dose activity, negative = toxicity, actives largely listed as cytotoxic;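 note: 0% = DMSO wells and -100% = cell-free medium wells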
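HT-1080-IDH1KD cells (IDH1 knocked down), 750/well in RPMI with 5% FBS, treated with compound 48 h at 37 degrees C. Viability by CellTiter-Glo luminescence, normalised to DMSO and no-cell wells; concentration-response curves classed.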
TGFb inhibitor – qHTS for Inhibitors of TGF-b; Potency, µM (highest dose often 46.1 µM), for the others: at the highest dose activity, negative = inhibition, most hits filed as inhibitors; HepG2 CAGA-GFP TGF-b/SMAD3 reporter, GFP fluorescence, 18 h; TGF-beta stimulated, 500 pg/mL final; 1.2% of 410,000 active; note: % is set by controls: 0 for no effect and ±100 for the full control effect; nearly all actives have a fitted effect of over 65% in size
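Using HEPG2 CAGA-GFP reporter cells at 1000 cells/well, we pinned test compounds, stimulated with recombinant TGF-beta (500 pg/mL final) and measured total well GFP after 18 h.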
HT1080NT lethal – qHTS for induction of synthetic lethality in tumor cells producing 2HG: qHTS for the HT-1080-NT fibrosarcoma cell line; Potency, µM (top dose mostly 46.1 µM), without a hit: top-dose activity, negative = less viability, most hits filed as cytotoxic; AID 686970, 2013; 1.6% of 360,000 active; HT-1080-NT fibrosarcoma viability, CellTiter-Glo ATP luminescence, 48 h;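 note: NT is the 2HG producing partner of a matched IDH1 knockdown line; 0% = DMSO-treated cells and -100% = media-only wells without cells; nearly all actives have a fitted effect of over 55% in size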
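Viability of the 2HG-overproducing fibrosarcoma line after 48 hours of compound exposure at 37 degrees C was determined by luminescence with CellTiter-Glo, and concentration-effect curves were then fitted and categorized.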
ATXN viability – Viability Counterscreen for Primary qHTS for Inhibitors of ATXN expression; S2 cells (HEK-293 line with an ATXN2-luciferase reporter) viability, CellTiter-Fluor protease fluorescence, 24 h; Potency, µM (top dose mostly 56.7 µM), actives largely listed as cytotoxic; 0.49% of 400,000 active; AID 651635, 2014; note: nearly all actives have a fitted effect of over 40% in size
HepG2 tox – qHTS for Inhibitors of TGF-b: Cytotox Counterscreen; Potency, µM (top dose mostly 46.1 µM), for inactives: top-dose activity change, negative = cytotoxicity, most hits filed as cytotoxic; 0.76% of 410,000 active; HepG2 CAGA-GFP viability, ATP luminescence, 18 h
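HepG2 CAGA-GFP cells (1000/well, DMEM with 1% FBS) received compound, then TGF-beta at 500 pg/mL final, and were incubated 18 hours at 37 degrees C. Viability was read by CellTiter-Glo luminescence. Media-only wells were set as complete cell-killing and DMSO as no toxicity.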
Numbers without * were called inactive; i = inactive; ? = inconclusive; . = no result shown; ! = not confirmed by another sample. Calls come from the whole dose curve; as a rule, active = well fitted curve in the direction sought with a large enough effect; inconclusive = small, poorly fitted or top-dose-only effect, or another doubt; inactive = no such curve, though single readings can be large; an effect the other way counts as inactive or inconclusive. Potency is the fitted concentration of half-maximal effect.

SMILES	ATXN2 expr inh	HT1080 IDH1KD tx	TGFb inhibitor	HT1080NT lethal	ATXN viability	HepG2 tox
Cc1ncc2c(c1CNS(=O)(=O)N(C)C)CCN(C(=O)c1[nH]c3ccc(Cl)cc3c1C)C2	.	.	.	.	i	.
O=C1C(Cl)=C(NCCc2ccccc2)C(=O)c2ccccc21	31.6µM*	?	?	9.2µM*	i	-40.6%
Cc1cc(C(=O)NCC2CCC3(CCN(Cc4cc(F)ccc4F)CC3)O2)n(C)n1 (stereo unspecified)	.	.	.	.	i	.
CCOC(=O)N1CCc2c(sc(NCc3cccs3)c2C(=O)Nc2ccc(OC)cc2OC)C1	.	.	10µM*	.	.	-14.1%
CC(C)(C)[N+]([O-])=Cc1ccc(S(=O)(=O)O)cc1S(=O)(=O)O	12.6%	.	.	.	.	.
COc1ccc(C(CCN2CCCCC2)c2c(OC)cc(OC)c3c(-c4ccccc4)cc(=O)oc23)cc1 (stereo unspecified)	?	-14.4%	?	-27.5%	22.4µM*	17.8µM*!
O=C(OCC(=O)N1CCCC1=O)c1nc(Cl)c(Cl)c(Cl)c1Cl	?	?	-1.8%	-7.5%	31.6µM*	-15.3%
CCNC(=S)NNC(=O)c1cc(-c2ccc(OCC)cc2)nc2ccccc12	-24.6%	5.01µM*	20.1%	3.55µM*	i	7.94µM*
Cc1cccc(N2CCN(C(=O)N3CCOCC3)CC2)c1C	-27.4%	?	-1.7%	16.4µM*	i	5.2%
CN(C(=O)CSc1cc(C(=O)c2nccn2C)c2ccccc2n1)c1ccccc1	-4.9%	-28.2%	14.1µM*	-26.4%	?	-24.0%
CN(CC1COCCO1)C(=O)c1cnn(-c2ncc3c(n2)-c2ccccc2CC3)c1C1CC1 (stereo unspecified)	.	.	.	.	i	.
Cc1nnc(NC(=O)c2nc(S(=O)(=O)Cc3ccccc3)ncc2Cl)s1	?	20.6µM*	?	14.6µM*	31.6µM*	-129.5%
COc1ccc(CNc2ncnc3sccc23)cc1	-33.6%	23.1µM*	0.0%	?	?	-7.6%
CCC(=NCCc1c(C)[nH]c2ccc(OC(F)(F)F)cc12)C1=C(O)CC(c2ccccc2)CC1=O (stereo unspecified)	-27.7%	5.8µM*	?	4.11µM*	?	-10.0%
Cc1noc(C)c1CSc1nc2ccccc2c(=O)n1-c1ccccc1	-3.4%	9.2µM*	10.7%	?	?	0.9%
CC(C)=CCC/C(C)=C/CNC(=O)C[C@H]1C[C@H](C(=O)N(C(C)C)C(C)C)[C@@]2(C)c3[nH]c4ccc(Cl)cc4c3CCN2C1=O	2.6%	11.1%	-23.0%	5.2%	i	-4.2%
O=C(c1cccc(N2CCNC2=O)c1)N1CCCC(Nc2cccc(F)c2)C1 (stereo unspecified)	5.6%	-1.3%	-15.6%	0.0%	i	-27.8%
COc1cc(NC(=O)C2CCCN(S(=O)(=O)c3cccc4nsnc34)C2)cc(OC)c1 (stereo unspecified)	-11.5%	-12.1%	1.2%	-4.2%	?	-31.4%
CCOC(=O)N1CCN(S(=O)(=O)/C=C/c2ccccc2)CC1	.	-14.3%	-17.4%	-2.2%	.	-13.6%
CCOc1cc(CNC(C)(C)CO)cc(Br)c1OCc1ccc(Cl)cc1Cl	?	10µM*	?	11.2µM*	.	12.6µM*
CSc1ccc(/C=C2\C=C(C(O)c3ccc(SC)cc3)c3ccccc32)cc1 (stereo unspecified)	.	.	-6.8%	.	.	-27.6%
C[C@@H]1CN([C@H](C)CO)S(=O)(=O)c2ccc(Br)cc2O[C@@H]1CN(C)C(=O)Nc1ccc(C(F)(F)F)cc1	?	?	?	?	22.4µM*	-38.5%
CCc1nnc(NC(=O)c2nc(S(C)(=O)=O)ncc2Cl)s1	?	.	1.7%	.	?	16.8%
O=C(NCCc1csc(-c2cccc(F)c2)n1)c1cccs1	-35.1%	.	-6.1%	.	i	-32.0%
N#C/C(=C\C=C\c1ccccc1[N+](=O)[O-])C(=O)NC1CCCCC1	?	5.2%	?	4.4%	?	-30.2%
SMILES	ATXN2 expr inh	HT1080 IDH1KD tx	TGFb inhibitor	HT1080NT lethal	ATXN viability	HepG2 tox
Nc1ccc2c(c1)N1CCN=C1S2	8.1%	-9.0%	3.6%	-1.9%	i	-5.8%
Cc1ccccc1S(=O)(=O)Cc1ccc(C(=O)N2CCN(c3cccc(C)c3C)CC2)o1	12.6µM*	6.51µM*	?	5.8µM*	17.8µM*	-17.2%
CCC(C)C(=O)OC1CCC=C2C=CC(C)C(CCC3CC(O)CC(=O)O3)C21 (stereo unspecified)	10.1%	?	-3.2%	11.6µM*	i	-38.7%
CCC1CN(CC(=O)N(C)Cc2nc3ccccc3[nH]2)Cc2cc(OC)ccc2O1 (stereo unspecified)	.	.	.	.	i	.
Cc1cnc(-n2ncc(C(=O)NCCc3cccnc3)c2C)nc1-c1ccc(F)cc1	.	.	.	.	i	.
C#C[C@]1(O)CC[C@@H]2[C@@H]3CCc4cc(O)ccc4[C@H]3CC[C@@]21C	-16.3%	.	.	.	.	.
COc1ccccc1-c1ccnc(-n2ncc(C(=O)NCCc3cccnc3)c2C)n1	.	.	.	.	i	.
COc1ccc(-c2cc(C(F)F)n3ncc(C(=O)N4CCc5ccccc54)c3n2)cc1	.	2.91µM*	9.5%	3.26µM*	i	5.1%
COc1cccc(NC(=O)C(=O)NCCc2ccc(F)cc2)c1	26.5%	16.6%	-10.4%	6.7%	i	20µM*
CC(=O)Nc1ccc(N2C(C(C)=O)=NN(c3ccc(Cl)cc3)C2c2sccc2C)cc1 (stereo unspecified)	0.0%	7.94µM*	?	?	i	-29.9%
Cn1nc(-c2ccncc2)nc2c(=O)n(C)c(=O)nc1-2	.	.	1.26µM*	.	.	-96.4%
c1ccc2c(OCCCCN3CCOCC3)cccc2c1	1.4%	-2.8%	1.3%	-2.8%	i	0.8%
c1ccc(CN2CCN(CCOCCOc3cccc4ccccc34)CC2)cc1	-1.6%	?	-5.0%	16.4µM*	i	-16.5%
CCc1ccc(S(=O)(=O)c2nnn3c2nc(NCc2cccs2)c2sccc23)cc1	.	.	0.1%	.	.	-43.0%
Cc1ccc(C(=O)O/N=C(\N)c2ccccn2)cc1	12.6µM*	?	-5.8%	14.6µM*	i	-39.7%
COc1ccc(CNc2ncnc3sccc23)cc1OC	-21.1%	-26.7%	3.6%	?	i	5.4%
COc1cccc(NC(=O)CSc2nc3ccc(NC(=O)c4cccs4)cc3s2)c1	-5.7%	.	-10.2%	.	?	-17.6%
CCS(=O)(=O)c1nnnn1-c1ccccc1S(C)(=O)=O	-25.5%	12.6µM*	11.2µM*	17.8µM*	?	-2.4%
